HEK cytotox: cytotoxic compounds in HEK 293 cells; 94,000 compounds, 6.6% hits; HEK 293 viability, ATP luminescence (CellTiter-Glo), 48-72 h; Potency, µM (highest dose often 115 µM), for the others: top-dose activity change, negative = cytotoxicity, hits mostly inhibitors; also: nearly all actives have a fitted effect of over 60% in size
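Cells seeded first (HEK 293, 250 cells/well), then compound added by pintool. Incubation ran 48 or 72 hr at 37 degree Celsius. CellTiter-Glo was added and luminescence imaged after 10 min at room temperature.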
FLuc inh: inhibitors of firefly (Photinus pyralis) luciferase; purified P. pyralis luciferase, luminescence, biochemical; 76,000 compounds, 2.5% hits; AID 1347043; Potency, µM (doses to about 115 µM), most hits filed as inhibitors; also: nearly all actives have a fitted effect of over 65% in size
Target sequence (P08659 whole entry, looked up): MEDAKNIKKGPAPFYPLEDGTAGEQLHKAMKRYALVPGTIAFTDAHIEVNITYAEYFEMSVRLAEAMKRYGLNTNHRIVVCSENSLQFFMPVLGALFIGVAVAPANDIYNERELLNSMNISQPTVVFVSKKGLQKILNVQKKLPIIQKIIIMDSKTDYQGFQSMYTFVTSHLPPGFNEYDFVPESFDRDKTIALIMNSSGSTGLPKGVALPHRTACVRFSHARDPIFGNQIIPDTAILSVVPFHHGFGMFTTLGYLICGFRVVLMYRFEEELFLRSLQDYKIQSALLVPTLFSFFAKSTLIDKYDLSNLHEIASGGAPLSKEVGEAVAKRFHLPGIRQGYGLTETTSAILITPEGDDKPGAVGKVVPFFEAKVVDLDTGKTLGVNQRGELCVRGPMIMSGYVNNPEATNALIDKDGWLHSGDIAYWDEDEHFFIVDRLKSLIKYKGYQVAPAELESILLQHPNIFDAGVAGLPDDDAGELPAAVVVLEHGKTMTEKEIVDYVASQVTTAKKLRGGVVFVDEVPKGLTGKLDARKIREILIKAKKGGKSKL
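Purified 10nM P. pyralis luciferase with 10uM D-luciferin and 10uM ATP in 50mM Tris acetate pH 7.5, 10mM Mg acetate, 0.01% Tween-20, 0.05% BSA. qHTS titration; luminescence read by CCD imager.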
NPR1 antag: human Npr1 receptor antagonism | 76,000 compounds, 1.6% hits | AID 1347048 | HEK293 hNpr1 GloSensor cGMP, ANP-stimulated luminescence | Potency, µM (highest dose often 46.3 µM), inactives show at the highest dose activity change, negative = inhibition, usual class: inhibitors | P16066; calls by dose curve; also: nearly all actives have a fitted effect of over 60% in size
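HEK293 cells stably expressing human Npr1 and cGMP GloSensor pGS-40F, loaded 2 h with 2% GloSensor reagent, given compound 30 min at room temperature. Luminescence read before and 20 min after 0.1 nM hNppA.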
NIH3T3 tox: kills NIH 3T3 cells; Potency, µM (highest dose often 96.7 µM), without a hit: top-dose activity change, negative = cytotoxicity, usual class: inhibitors; 94,000 compounds, 4.3% hits; NIH 3T3 viability, CellTiter-Glo ATP luminescence, 48-72 h; also: nearly all actives have a fitted effect of over 55% in size
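ATP-dependent luminescence (CellTiter-Glo) served as the viability signal for NIH 3T3 cells treated with compound for 48 or 72 hr at 37 °C.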
* = called active by the depositor; i = inactive; ? = inconclusive; . = no result given; [ ] = another dose, or the depositor's remark. Most compounds without a hit are left out; they make up all but 11% or so of the library. Unless noted, calls follow the shape of the dose curve; as a rule, active = well fitted curve in the direction sought with a large enough effect; inconclusive = small, poorly fitted or top-dose-only effect, or another doubt; inactive = no such curve, though single readings can be large; an effect the other way counts as inactive or inconclusive. % is scaled to controls: 0 for no effect and ±100 for the full control effect; potency is read from the fitted curve at half-maximal effect.

SMILES	HEK cytotox	FLuc inh	NPR1 antag	NIH3T3 tox
COCCNCc1ccc(-c2ccc(F)cc2)o1	-4%	i	1%	-1%
COc1cccc(C(=O)NCCNC(=O)c2cccc(-c3cc(F)ccc3OC)c2)c1	?	.	.	45µM*
COc1ccc(CN2C=C(C(=O)OCc3nc(C4CCCCC4)no3)C(C)=NS2(=O)=O)cc1	?	i	?	?
O=C1CCN(Cc2ccncc2)CCCC(C(=O)Nc2ccccc2CCc2ccncc2)CCN1 (stereo unspecified)	4%	i	4%	3%
Cn1ncc2c(C(=O)NCC3CCCCC3)cc(-c3ccccc3F)nc21	?	.	.	-22%
CN(C)C(=O)C1CCN(c2ccnc3ccnn23)CC1	i	.	.	i
CN1C[C@@H](NC(=O)Nc2ccccc2)C[C@H]1c1nc(-c2ccc(Cl)cc2)no1	?	35µM*	?	?
Fc1ccc(-c2ccc3ncc(Nc4ccnc(N5CCOCC5)c4)n3n2)cc1	32µM*	i	?	8.9µM*
Cn1cc(CN2C[C@@H]3C[C@H]2C(=O)N(CC2CC2)c2ccccc2O3)c2ccccc21	?	i	-9%[70.6 µM]	100µM*
Cc1ccc(NC(=O)N2CCCN(S(C)(=O)=O)C(c3ccccc3)CC(=O)NCC2)cc1C (stereo unspecified)	4%	i	7%	-8%
O=[S+]1([O-])NCC2(CCCN(Cc3ccc(Cl)cc3)C2)Oc2ncccc21 (stereo unspecified)	89µM*	.	.	?
c1ccc(CCCN2CC[C@H](c3nc4ccccc4s3)C2)cc1	100µM*	?	-20%[70.6 µM]	89µM*
O=C(c1ccc2c(c1)OCO2)N1CCC2(CC1)N=C(c1ccccc1)NO2	-9%	40µM*	-5%	-20%
COc1ccc(-c2cn3cc(C(=O)NCc4ccc(F)c(F)c4)nc3s2)cc1	13µM*	.	.	?
Cn1ncc2c(C(=O)NCc3ccc(F)c(F)c3)cc(-c3cccc(F)c3)nc21	40µM*	.	.	?
O=C1NCCCCCCN(Cc2ccncc2)[C@@H]2CN(C(=O)C3CCCCC3)CC[C@@H]12	45µM*	i	5%	?
CN1CCCC1c1nc(C2CN(C(=O)CCCc3nc4ccccc4[nH]3)C2)no1 (stereo unspecified)	4%	i	5%	0%
COc1ccccc1-c1cnc(Nc2ccc(CN3CCN(C)CC3)cc2)c2c1CCO2	35µM*	?	-11%[70.6 µM]	25µM*
Cc1ccc([S+](=O)([O-])N2CCc3nc(-c4ccc(Cl)cc4)nc(-c4ccccc4)c3C2)cc1	?	28µM*	-2%	-13%
O=C(NCC1CCN(c2cc(-c3ccc(Cl)cc3)[nH]n2)CC1)c1ccc[nH]1	?	i	-22%	22µM*
Cc1cccc(OCC2(CNC(=O)c3ccc(F)cc3)C[C@@H](O)[C@@H](O)C2)n1 (stereo partly specified)	-8%[172 µM]	i	2%[70.6 µM]	4%[138 µM]
O=C(NC1CCCN(c2cc(-c3ccc(F)cc3)[nH]n2)C1)c1cccc(F)c1 (stereo unspecified)	32µM*	i	-9%	?
Cc1ccc(C)c(C(=O)N2C[C@@H](CO)[C@H](c3ccncc3)C2)c1	-14%	i	-3%	-17%
COc1ccc(-c2cnc3[nH]cc(CC(=O)Nc4ccc(F)c(Cl)c4)c3c2)cc1	?	i	-23%[70.6 µM]	32µM*
Cc1ccc(C(=O)NC2CCN(c3cc(-c4cccs4)[nH]n3)CC2)c(C)c1	?	i	0%	32µM*
SMILES	HEK cytotox	FLuc inh	NPR1 antag	NIH3T3 tox
CCN1C(=O)CCN(C(=O)COCCOC)CC12CCOCC2	-5%	.	.	-13%
COCCn1c(=O)c(C(=O)N2CCN(C(=O)c3ccccc3Cl)CC2)nc2cccnc21	-4%	.	.	-12%
COc1ccc(-c2cc(N3CCC(NC(=O)c4ccc(C)c(C)c4)CC3)n[nH]2)cc1	?	i	0%	?
COc1ccc2nc([C@H]3CCN(Cc4cccnc4)C3)[nH]c2c1	-1%[172 µM]	71µM*	2%[70.6 µM]	-17%[174 µM]
COc1cccc(CNC(=O)c2ccc3nnc(CC4CC4)n3c2)c1	-13%	.	.	?
O=C(c1ccccc1)N1CCc2nc(-c3ccc(Cl)cc3)nc(-c3ccccc3)c2C1	22µM*	i	5%	?
COc1ccc(CC(=O)N2Cc3ccccc3CC3(CCN(C)C3)C2)cc1 (stereo unspecified)	-23%	.	.	-11%
COc1ccc(F)cc1-c1cccc(C(=O)NCCNC(=O)Cc2cccc(Cl)c2)c1	?	.	.	40µM*
COCCN1Cc2nc(-c3cccc(OC(F)(F)F)c3)ccc2OCC1=O	?	i	0%[70.6 µM]	?
O=C(c1ccc(Cl)cc1)N1CCCC2(CN[S+](=O)([O-])c3cccnc3N2)C1 (stereo unspecified)	2%	.	.	-3%
CNC(=O)c1cccc(-c2ccccc2COc2ccc(CCOC)cc2)n1	?	10µM*	-23%	-13%
Cc1ccc(C(=O)NCCNC(=O)c2ccc(-c3cncnc3)cc2)cc1	-27%	.	.	-23%
O=C(NCc1ccc(F)cc1)c1cn2cc(-c3cccc(C(F)(F)F)c3)sc2n1	-24%	.	.	?
COc1ccc(-c2cc(N3CCC(NC(=O)c4ccc(C)c(C)c4)C3)n[nH]2)cc1 (stereo unspecified)	50µM*	i	4%	?
Cc1nn2c(c1-c1ccccc1[S+](C)(=O)[O-])N(Cc1ccc3[nH]ccc3c1)CCC2	?	i	-16%[70.6 µM]	-16%[138 µM]
COc1ccccc1-c1cnc(NCc2ccccc2)c2c1CCO2	?	i	-12%[70.6 µM]	25µM*
CCN1C(=O)CCN(Cc2cn(C)c3ccc(OC)cc23)CC12CCOCC2	?	i	2%	32µM*
COc1ccc(NC(=O)[C@@H]2C[C@H](c3ccc(F)cc3)N(Cc3ccccc3Cl)C2)cn1	28µM*	i	-30%[70.6 µM]	22µM*
c1ccc(COc2ccc(CN3CCN(C4CCNC4)CC3)cc2)cc1 (stereo unspecified)	?	?	-27%	45µM*
CN(C(=O)c1cccc(Cl)c1)C1CCCc2ccccc21 (stereo unspecified)	71µM*	i	-14%[70.6 µM]	?
Cc1ccccc1C(=O)NC1CCN(c2nc3ncccc3o2)C1 (stereo unspecified)	i	.	.	-6%[138 µM]
COc1ccccc1-c1cnc(Nc2cncnc2)c2c1CCO2	?	i	1%[70.6 µM]	?

Source: PubChem
